Cycloheximide cs: Cycloheximide Counterscreen for Small Molecule Inhibitors of Shiga Toxin | cell reporter, cycloheximide protein synthesis inhibition counterscreen | max response, % | 12% of 300,000 active | AID 2314, 2010; in the data active = max response mostly above about 13%, no sharp cut-off; inactive = mostly below about 14%; also: read at 38.3 µM for the half of the compounds with a filed dose; 0% is about no effect
Pf growth 48h: Primary qHTS for delayed death inhibitors of the malarial parasite plastid, 48 hour incubation | P. falciparum luciferase growth in erythrocytes, 48 h | Potency, µM (series often up to 28.7 µM), without a hit: top-dose activity change, negative = inhibition, actives largely listed as inhibitors | 5.9% of 310,000 active; also: potency is read from the fitted curve at half-maximal effect; % is scaled to controls: 0 for no effect and ±100 for the full control effect
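Firefly luciferase activity from engineered P. falciparum reports growth; inhibitors lower the luminescent signal. Cultures contained 2% hematocrit erythrocytes at 0.1% final parasitemia.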
NS1 function inh: qHTS Assay for Inhibitors of Influenza NS1 Protein Function | 0.4% of 270,000 active | AID 2326, 2010 | Potency, µM (doses to about 46.1 µM), inactives show at the top dose activity, positive = more growth; calls by dose curve; also: potency is read from the fitted curve at half-maximal effect; actives are rising curves; nearly all actives have a fitted effect of over 50% in size
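OD600 was taken as the measure of yeast growth restored by compound in an NS1-expressing S. cerevisiae strain. Cells had been washed out of glucose medium and diluted 1:100 into galactose -URA medium, pH 6.0.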
Pf growth 96h: Primary qHTS for delayed death inhibitors of the malarial parasite plastid, 96 hour incubation; P. falciparum luciferase reporter growth, 96 h; Potency, µM (doses to about 28.7 µM), for the others: at the highest dose activity change, negative = inhibition, actives largely listed as inhibitors; 6.9% of 320,000 active; AID 504834, 2011; also: potency is read from the fitted curve at half-maximal effect; % is scaled to controls: 0 for no effect and ±100 for the full control effect
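P. falciparum expressing integrated firefly luciferase grown in erythrocytes (2% hematocrit, 0.05% parasitemia final) with compounds for 96 hours at 37 C, 5% CO2. Growth inhibition read as loss of luminescence after adding luciferase detection reagent.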
Shiga toxin inh: A qHTS for Small Molecule Inhibitors of Shiga Toxin; Vero cells, Shiga toxin protein synthesis inhibition reporter; inhibition, % at 38.7 µM; 9.2% of 290,000 active; AID 2315, 2010; in the data active = inhibition mostly above about 28%, no sharp cut-off; inactive = mostly below about 43%; also: 0% is about no effect
Active calls of the source: *. Only some compounds are listed: those with a hit (about 21% of all), similar ones and a draw of the others. Unless noted, calls follow the shape of the dose curve; as a rule, active = well fitted inhibition curve with a large enough effect; inconclusive = small, poorly fitted or top-dose-only effect, or another doubt; inactive = no such curve, though single readings can be large or run the other way.

How did Cc1cc(OCC(=O)OCC(=O)N(C)C2CCS(=O)(=O)C2)ccc1Cl (stereo unspecified) do in these assays?
Pf growth 48h: -8.0%; Pf growth 96h: 28.6%

What do the screens show for `CC(=O)[C@H]1CC[C@H]2[C@@H]3CCC4=CC(=O)CC[C@]4(C)[C@H]3CC[C@]12C`?
Cycloheximide cs: -3.2; Pf growth 48h: inconclusive; NS1 function inh: -25.1%; Pf growth 96h: 10.4µM*; Shiga toxin inh: -12.6

Results for CC(C)(C)c1ccc(OC(=O)N2CCOCC2)cc1 ?
Cycloheximide cs: 45.0*; Pf growth 48h: 62.4%; NS1 function inh: 0.7%; Pf growth 96h: 4.3%; Shiga toxin inh: 69.1*

What do the screens show for `CC1Cc2cc(/C(O)=C3/C(=O)C(=O)N(CC4CCCO4)C3c3ccco3)ccc2O1` (stereo unspecified)?
Cycloheximide cs: 41.3*; Pf growth 48h: 164.2%; NS1 function inh: 3.5%; Shiga toxin inh: 74.3*

What do the screens show for `COc1ccc(S(=O)(=O)N(C)c2ccc(C(=O)NCc3ccco3)cc2)cc1`?
Cycloheximide cs: 0.9; Pf growth 48h: -25.8%; NS1 function inh: -16.3%; Pf growth 96h: -10.1%; Shiga toxin inh: -21.1

What do the screens show for `CC(=O)C(=O)O`?
Cycloheximide cs: -2.5; Shiga toxin inh: 16.1

Results for CC12CCC=CC1C(c1ccc(Br)cc1F)N(Cc1ccccc1)C2=O (stereo unspecified) ?
Cycloheximide cs: -2.0; Shiga toxin inh: 15.5

Results for CC[N+]1(C)[C@@H]2CC[C@H]1CC(OC(=O)[C@H]1CCC(C(=O)OC3C[C@H]4CC[C@@H](C3)[N+]4(C)CC)(c3ccccc3)c3ccccc31)C2 (stereo partly specified) ?
Pf growth 48h: 10.4µM*; Pf growth 96h: 8.28µM*

What do the screens show for `Cc1cc(-c2nc(C)c(-c3nnc(SCC(=O)Nc4ccc(Cl)cc4)n3C)s2)no1`?
Cycloheximide cs: -1.4; Pf growth 48h: 33.4%; NS1 function inh: -3.7%; Pf growth 96h: 40.8%; Shiga toxin inh: -7.8

What do the screens show for `Cc1ccc(C(=O)OCC(=O)NC2CCCC2)cc1`?
Cycloheximide cs: 32.0*; Pf growth 48h: 65.1%; NS1 function inh: 1.4%; Pf growth 96h: 48.0%; Shiga toxin inh: 74.7*

Results for O=C(Cn1c(O)c(/C=C2\C=Nc3ccccc32)sc1=O)N1CCOCC1 ?
Cycloheximide cs: -1.7; Pf growth 48h: -2.6%; NS1 function inh: -0.7%; Pf growth 96h: -5.8%; Shiga toxin inh: 18.4

Results for CNc1nc(-c2ccc3c(c2)CCN3C(=O)c2ccc(F)cc2)cs1 ?
Cycloheximide cs: 44.9*; Pf growth 48h: 19.9%; NS1 function inh: 4.0%; Pf growth 96h: inconclusive; Shiga toxin inh: 91.4*

Results for CCOc1ccccc1N1CCN(Cc2c(C)n(C)n(-c3ccccc3)c2=O)CC1 ?
Cycloheximide cs: -1.6; Pf growth 48h: 0.5%; NS1 function inh: 0.4%; Pf growth 96h: -10.9%; Shiga toxin inh: 13.7

Results for COc1ccc(NC(=O)c2c(F)c(F)c(F)c(F)c2F)cc1Cl ?
Cycloheximide cs: 6.3; Pf growth 48h: -6.8%; NS1 function inh: -7.1%; Shiga toxin inh: 23.7

What do the screens show for `COc1ccc(NC(=O)COC(=O)c2ccc(O)cc2)c([N+](=O)[O-])c1`?
Cycloheximide cs: -2.5; Pf growth 48h: 20.2%; Pf growth 96h: 5.8%; Shiga toxin inh: 7.4

How did Cc1nc2ccccc2c(=O)n1NC(=O)c1ccc(F)cc1Cl do in these assays?
Cycloheximide cs: -2.0; Pf growth 48h: 6.6%; NS1 function inh: -3.2%; Pf growth 96h: 9.28µM*; Shiga toxin inh: 2.2

What do the screens show for `CCOC(=O)c1cnc(-c2cccc(OC)c2)[nH]c1=O`?
Cycloheximide cs: 15.1*; Pf growth 48h: 17.8%; NS1 function inh: -12.1%; Pf growth 96h: inconclusive; Shiga toxin inh: 11.7

Results for COc1cc2cc(CN(Cc3cccnc3)C(=O)Nc3ccccc3)c(=O)[nH]c2cc1OC ?
Cycloheximide cs: -5.7; Pf growth 48h: inconclusive; NS1 function inh: -30.5%; Pf growth 96h: 45.6%; Shiga toxin inh: 1.3

What do the screens show for `COc1cc(CNc2ccc3[nH]c(=O)[nH]c3c2)ccc1OCc1ccc(F)cc1Cl`?
Cycloheximide cs: 13.6; Pf growth 48h: 13.8%; NS1 function inh: 2.7%; Pf growth 96h: 19.0%; Shiga toxin inh: 31.2*

Assay outcomes from PubChem BioAssay.
